The values that follow come from the supplement of paper PMC12494721.

The structures appear in SMILES notation. Structures can show the parent of a compound that is named as a salt.

The subject of this assay is Klebsiella aerogenes DSM 30053. Kind of assay: fold change of Histamine concentration vs plate DMSO controls (fold change (ratio)); higher = more amine produced, active = hit call of the paper (significant change in both replicates, either direction). The note with it: 20 µM; incubation time: 27 h, anaerobic, 37 °C. The method, boiled down: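 In 80 µL wells, cultures of four gut bacterial strains in mGAM started at OD 0.1 before a 1:1 dilution and grew anaerobically at 37 °C for 27 h. Compounds were added to 20 µM final, except sweeteners at 50 µM final. After extraction of whole cultures with cold acetonitrile/methanol plus 0.1% formic acid and centrifugation, amines were measured by LC–triple-quadrupole MS in dynamic MRM mode against external calibration curves, with within-batch drift correction. Values give fold change over DMSO controls on the same plate, averaged across 2 biological replicates.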
Regarding `C=C[C@H]1CN2CC[C@H]1C[C@H]2[C@H](OC(=O)OCC)c1ccnc2ccc(OC)cc12` [Quinine ethyl carbonate], the “fold change of Histamine concentration” value was 0.967 (inactive).
Consider `S=C(NC1CCCCC1)N1CCC(c2cnc[nH]2)CC1` [Thioperamide maleate], for which the “fold change of Histamine concentration” value was 1.07 (inactive).
Turning to `N#Cc1sc2c(=O)c3ccccc3c(=O)c=2sc1C#N`, the “fold change of Histamine concentration” value is 0.994 (inactive).
As for `CC(=O)OC1CN2CCC1CC2` (configuration not stated) [Aceclidine hydrochloride], the “fold change of Histamine concentration” value was 0.864 (inactive).
The value for `C1=Cc2cccc3cccc1c23` [Acenaphthylene] was 1.02 (inactive).
In the case of `CS(=O)(=O)c1ccc(C(=O)C2C(=O)CCCC2=O)c([N+](=O)[O-])c1`, the “fold change of Histamine concentration” value is 1.02 (inactive).
For `CCN(CC)CCOC(=O)C(O)(c1ccccc1)c1ccccc1` [Benactyzine hydrochloride], the “fold change of Histamine concentration” value is 0.998 (inactive).
Turning to `c1ccc2c(c1)Nc1ccccc1S2` [Phenothiazine], the “fold change of Histamine concentration” value was 0.931 (inactive).
`CCC1(C)CC(=O)NC(=O)C1` [Bemegride]: the “fold change of Histamine concentration” value is 0.98 (inactive).
Next, `CNC(=O)/C=C(\C)OP(=O)(OC)OC`: 1.01 (inactive); `CC[N+]1(C)CCCC(OC(=O)C(O)(c2ccccc2)c2ccccc2)C1` (configuration not stated) [Pipenzolate bromide]: 0.982 (inactive); `CC(C)(C)c1ccc(CSc2cnn(C(C)(C)C)c(=O)c2Cl)cc1`: 1 (inactive).
For the compound `CSc1nc(NC(C)C)nc(NC(C)C)n1`, the “fold change of Histamine concentration” value was 0.971 (inactive).
`O=C(Nc1ccc(F)cc1F)c1cccnc1Oc1cccc(C(F)(F)F)c1`: the “fold change of Histamine concentration” value was 1.01 (inactive).
On to `O=C(CCCN1CCC2(CC1)C(=O)NCN2c1ccccc1)c1ccc(F)cc1` [Spiperone], for which the “fold change of Histamine concentration” value was 1.01 (inactive).
Regarding `CCOCN(C(=O)CCl)c1c(C)cccc1CC`, the “fold change of Histamine concentration” value is 1.01 (inactive).
In the case of `ClC1C(Cl)C(Cl)C(Cl)C(Cl)C1Cl` (configuration not stated), the “fold change of Histamine concentration” value is 0.984 (inactive).
For the compound `CCSC(C)CC1CC(=O)C(/C(CC)=N/OC/C=C/Cl)=C(O)C1` (mixture of isomers), the “fold change of Histamine concentration” value was 1.02 (inactive).
For `O=P1(N(CCCl)CCCl)NCCCO1` (configuration not stated) [Cyclophosphamide], the “fold change of Histamine concentration” value is 1.03 (inactive).
On to `CN1[C@@H]2C[C@@H](OC(=O)[C@H](CO)c3ccccc3)C[C@H]1[C@@H]1O[C@@H]12` [Scopolamine hydrochloride], for which the “fold change of Histamine concentration” value is 0.953 (inactive).
As to `COP(=S)(OC)SCN1C(=O)c2ccccc2C1=O`, the “fold change of Histamine concentration” value is 0.945 (inactive).
Take `CC(C)N(C)S(=O)(=O)NC(=O)c1cc(-n2c(=O)cc(C(F)(F)F)n(C)c2=O)c(F)cc1Cl`: the “fold change of Histamine concentration” value was 0.99 (inactive).
For `CN/C(=N/CC1CCOC1)N[N+](=O)[O-]` (configuration not stated), the “fold change of Histamine concentration” value is 1.03 (inactive).
On to `CC(=O)O[C@H]1C[C@H](O[C@H]2[C@@H](O)C[C@H](O[C@H]3[C@@H](O)C[C@H](O[C@H]4CC[C@@]5(C)[C@H](CC[C@@H]6[C@@H]5C[C@@H](O)[C@]5(C)[C@@H](C7=CC(=O)OC7)CC[C@]65O)C4)O[C@@H]3C)O[C@@H]2C)O[C@H](C)[C@H]1O[C@@H]1O[C@H](CO)[C@@H](O)[C@H](O)[C@H]1O` [Lanatoside C], for which the “fold change of Histamine concentration” value is 0.992 (inactive).
On to `NC(=O)C[S+]([O-])C(c1ccccc1)c1ccccc1` (configuration not stated) [Modafinil], for which the “fold change of Histamine concentration” value was 0.949 (inactive).
Next, `CCn1cc(C(=O)O)c(=O)c2cc3c(cc21)OCO3` [Oxolinic acid]: 0.275 (active).
For the compound `c1ccc2c(c1)cc1ccc3cccc4ccc2c1c34` [Benzo[a]pyrene], the “fold change of Histamine concentration” value is 0.948 (inactive).
Regarding `CCNC(=O)NC(=O)/C(C#N)=N/OC`, the “fold change of Histamine concentration” value is 0.937 (inactive).
On to `CNC(=O)Oc1ccc2c(c1)[C@]1(C)CCN(C)[C@@H]1N2C` [Eserine hemisulfate salt], for which the “fold change of Histamine concentration” value was 1.04 (inactive).
For the compound `Oc1ccc2c3c1O[C@H]1[C@@H](O)CC[C@@]4(O)[C@@H](C2)N(CC2CCC2)CC[C@]314` [Nalbuphine hydrochloride], the “fold change of Histamine concentration” value was 1 (inactive).
The value for `CON(C)C(=O)Nc1ccc(Cl)c(Cl)c1` was 0.924 (inactive); that for `C=CC(N)=O` [Acrylamide] was 0.995 (inactive).
For the compound `Nc1ccncc1` [Dalfampridine], the “fold change of Histamine concentration” value was 0.957 (inactive).
The value for `CC(=O)O[C@H]1C[C@@H]2CC[C@@H]3[C@H](CC[C@@]4(C)[C@H]3C[C@H]([N+]3(C)CCCCC3)[C@@H]4OC(C)=O)[C@@]2(C)C[C@@H]1[N+]1(C)CCCCC1` [Pancuronium bromide] was 0.905 (inactive); that for `CC(C)(C)C(O)(CCc1ccc(Cl)cc1)Cn1cncn1` (configuration not stated) was 0.981 (inactive); that for `CCNC1(c2cccs2)CCCCC1=O` (configuration not stated) [Tiletamine hydrochloride] was 1.03 (inactive).
The value for `COc1ccc(OC)c(C(O)C(C)N)c1` (configuration not stated) [Methoxamine hydrochloride] was 1.06 (inactive).
